Pf Dd2 growth: inhibitors of Plasmodium falciparum Dd2 growth | Potency, µM (titrated, usually from 28.9 µM), most hits filed as inhibitors | P. falciparum Dd2 growth, SYBR Green, 72 h | 120,000 tested, 4.3% active; active means well fitted inhibition curve with a large enough effect; further: nearly all actives have a fitted effect of over 65% in size
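Readout: SYBR Green fluorescence, 485 nm excitation, 535 nm emission, after ~16 h lysis at 37C. Before that, Dd2-infected red cells (2.5% hematocrit) grew 72 h with compound, 29 uM top final concentration.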
Numbers stand for hits; . = inactive; [ ] = dose if it differs, or a comment. The sample as a whole holds a higher share of hits than the screen did.

SMILES	Pf Dd2 growth
O=C1CCN(C(=O)c2cccnc2)CCCC(C(=O)NCCC2=CCCCC2)CCN1 (centres undefined)	.
Cc1ccc(Cn2c(C(=O)Nc3cccc(Cl)c3)cc3sccc32)cc1	.
COc1cccc(-c2cc(-c3cccs3)nc3c(C)noc23)c1	.
CCCCn1cc(S(=O)(=O)c2ccc(OC)cc2)c(=O)c2cc(F)c(N3CCOCC3)cc21	11µM
COCCCNC(=O)c1cnn(-c2ccc(F)cc2F)c1C1CCNCC1	.
COc1ccc(S(=O)(=O)c2cn(Cc3ccccc3)c3cc(N4CCCC4)c(F)cc3c2=O)cc1	13µM
CN1C(=O)N(C)C2(CCN(CCOc3ccc(F)cc3)C2)C1=O (centres undefined)	.
Cn1ccnc1CN1CCCC(NC(=O)c2ccc3c(c2)CCCO3)CC1 (centres undefined)	.
COC(=O)C1=CN(CC(=O)N(C)c2ccccc2)S(=O)(=O)N=C1C	.
Cc1ccc(Cl)cc1N1CCN(C(=O)CCNS(=O)(=O)c2ccc3c(c2)CCN3C(=O)C2CC2)CC1	.
CN1Cc2cccn2CC1CNC(=O)c1cnn(C)c1 (centres undefined)	.
CCN1CCN(C(=O)c2c(OCC3CC3)cc(=O)n3c2CCCCC3)CC1	.
COc1ccc(C(=O)N[C@@H]2CCC[C@@H]2C(=O)N2CCN(Cc3ccc(F)cc3)CC2)cc1	.
Cc1nnc(-c2cc(N3CCN(c4ccccn4)CC3)ccn2)n1C1CCCCC1	.
COc1cccc(-c2cc3c(=O)n(CCNC(=O)c4ccc(Cl)cc4)ccn3n2)c1	.
O=C(NCc1cccc(Cl)c1)c1noc(-c2ccc3c(c2)OCO3)n1	.
O=C1N(c2ccccc2)c2ccccc2C12CCN([S+](=O)([O-])c1ccccc1)C2 (centres undefined)	7.9µM
CNC(=O)CCn1ncc2cc(OC3CCc4cccc(-c5ccc(F)cc5)c43)ccc21 (centres undefined)	14.1µM
O=C(c1ccccc1)N1CCOCC12CCN(Cc1ccc3[nH]ccc3c1)CC2	.
COc1ccc(-c2ccc(C(=O)N[C@H]3CCOC[C@H]3C3CCOCC3)o2)cc1	.
Cc1noc(C)c1Cc1c(C(=O)N2C[C@@H](Oc3cccnc3)C[C@H]2C(N)=O)noc1C	.
CO[C@H]1C(=O)N(C2CCN(C(=O)C3CCCC3)CC2)[C@H]1c1ccncc1	.
CNC(=O)[C@@H]1C[C@@H](n2cc(CNC(=O)Nc3cccc(Cl)c3)nn2)CN1	.
CC(=O)Nc1ccc(S(=O)(=O)N[C@H]2CO[C@H]3[C@@H]2OC[C@@H]3Nc2nccc(C(C)(C)C)n2)cc1	.
COc1ccc(C2Cn3nnc(C(=O)N4CCC(C(=O)NCc5cccc(F)c5)CC4)c3CO2)cc1 (centres undefined)	.
SMILES	Pf Dd2 growth
COc1ccc(CNC(=O)NCC23CCCC=C2NC(=O)CC3)cc1 (centres undefined)	.
CCc1ccccc1NC(=O)Cn1c(SCc2ccc(F)cc2)nc2ccncc21	.
COc1ccccc1C(=O)N1CCC(OC2CCN(S(C)(=O)=O)CC2)CC1	.
O=C1CCN(C(=O)[C@@H](Cc2ccccc2)NC(=O)c2ccoc2)CCOCCN1	.
c1ccc(O[C@H]2COCCN(c3nc4ccccc4s3)C2)cc1	.
CC1=C[C@@H](CN(C)CCc2ccccn2)[C@H](C(C)C)C[C@H]1Cc1nnc(-c2ccncc2)o1	3.55µM
CCN(CC)CCCNc1oc(/C=C/c2ccc(OC)c(OC)c2)nc1C#N	2.5µM
Cc1nnnn1CCCN1CCn2nc(CCC(=O)O)cc2C1	.
CC(C)c1noc(-c2cn(C3CCN(C(=O)c4ccc(F)c(F)c4)C3)nn2)n1 (centres undefined)	.
O=C(O)C1(n2cnc3ccccc32)CCN(c2nc3ccccc3s2)CC1	.
O=C(NC1CCCCC1)c1ccc(CSc2nc3ccncc3n2Cc2cccc(F)c2)cc1	11µM
Cc1ccc(NC(=O)CCn2nc(C)c3c(C)n(-c4ccccc4)nc3c2=O)cc1Cl	.
Cc1ccc(N2CCN(C(=O)c3noc(-c4ccc(F)cc4)n3)CC2)c(C)c1	.
Cc1cc(C)n(CCC(=O)N2CCC(N3C[C@H](O)C[C@H]3C(=O)NC3CCCCC3)CC2)n1	.
O=C(c1ccc2c(Cl)c3c(nc2c1)CCCC3)N1CCN(c2ccccc2F)CC1	.
CCC(=O)N(C1CCOCC1)C1CCN(Cc2cc(OC)cc(OC)c2)CC1	.
CC1(C)[C@H]2CC[C@@H](CN[S+](=O)([O-])c3ccccc3)[C@@H]1C2	11.2µM
CCS(=O)(=O)c1ccc2oc([C@H]3CCN(Cc4cccc(Cl)c4)C3)nc2c1	.
Cc1ccc(C(=O)N2C[C@@H](CO)[C@H](c3ccncc3)C2)nc1	.
CN(Cc1cc(-c2cccs2)n[nH]1)C(=O)c1cn(CCN)nn1	.
